Assay results reported in PubChem BioAssay (NCATS).
Results filed as inconclusive are left out. Activity calls are given as the source filed them. Unless noted, calls follow the shape of the full dose curve.

Key:
[1] = target: Estrogen receptor (Homo sapiens) (UniProt P03372); assay: qHTS assay for small molecule antagonists of estrogen receptor alpha signaling (AID 588513; active = well fitted curve in the direction sought with a large enough effect in the signal ratio, with a control signal flat, not every such curve was filed as active; the % refers to the signal ratio; also: % is scaled to controls: 0 for no effect and ±100 for the full control effect)
Sequence of Estrogen receptor (Homo sapiens) (P03372 whole entry, looked up): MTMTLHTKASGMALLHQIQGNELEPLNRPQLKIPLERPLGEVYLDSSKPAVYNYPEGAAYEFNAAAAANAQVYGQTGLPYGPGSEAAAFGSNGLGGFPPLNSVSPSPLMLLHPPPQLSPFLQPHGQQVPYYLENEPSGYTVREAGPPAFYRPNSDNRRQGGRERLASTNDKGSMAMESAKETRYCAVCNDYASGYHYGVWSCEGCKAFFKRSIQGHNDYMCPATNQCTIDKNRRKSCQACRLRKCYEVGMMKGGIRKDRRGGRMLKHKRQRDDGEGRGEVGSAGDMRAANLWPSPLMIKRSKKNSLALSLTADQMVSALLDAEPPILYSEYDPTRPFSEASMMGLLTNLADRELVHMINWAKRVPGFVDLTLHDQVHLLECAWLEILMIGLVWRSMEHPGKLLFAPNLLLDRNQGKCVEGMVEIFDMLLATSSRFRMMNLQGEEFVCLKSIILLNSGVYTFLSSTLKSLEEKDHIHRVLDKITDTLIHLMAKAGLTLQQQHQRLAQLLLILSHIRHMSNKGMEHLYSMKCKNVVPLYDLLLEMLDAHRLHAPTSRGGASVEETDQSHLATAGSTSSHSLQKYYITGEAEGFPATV
Outline: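 Antagonist mode: inhibition of 0.5 nM 17-beta-estradiol-driven beta-lactamase reporter in HEK 293 ER-alpha-UAS-bla cells, 18 h at 37C, CCF4 readout after 2 h at RT. Normalised to estradiol and DMSO; titration fitted to Hill.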

[2] = target: Estrogen receptor (Homo sapiens) (UniProt P03372); assay: qHTS assay for small molecule agonists of estrogen receptor alpha signaling (AID 588514);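 also: 0% = vehicle only and 100% = reference agonist; nearly all actives have a fitted effect of over 70% in size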
Outline: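 Read-out: CCF4 fluorescence from a beta-lactamase reporter in ER-alpha-UAS-bla HEK 293 cells after 18 hrs of compound exposure at 37 C. Normalized to 20 nM 17-beta-estradiol (100%) and DMSO (0%).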

[3] = target: Glucocorticoid receptor (Homo sapiens) (UniProt P04150); assay: qHTS assay for small molecule agonists of glucocorticoid receptor signaling (AID 588532; active = well fitted curve in the direction sought with a large enough effect in the signal ratio, with a control signal flat; the % refers to the signal ratio;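 also: 100% = dexamethasone at 0.1 µM and 0% = DMSO only wells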); conditions: HeLa MMTV-bla, beta-lactamase ratio, agonist, 18 h; stronger effect = higher value; percent of dexamethasone control, DMSO zero
Sequence of Glucocorticoid receptor (Homo sapiens) (P04150 whole entry, looked up): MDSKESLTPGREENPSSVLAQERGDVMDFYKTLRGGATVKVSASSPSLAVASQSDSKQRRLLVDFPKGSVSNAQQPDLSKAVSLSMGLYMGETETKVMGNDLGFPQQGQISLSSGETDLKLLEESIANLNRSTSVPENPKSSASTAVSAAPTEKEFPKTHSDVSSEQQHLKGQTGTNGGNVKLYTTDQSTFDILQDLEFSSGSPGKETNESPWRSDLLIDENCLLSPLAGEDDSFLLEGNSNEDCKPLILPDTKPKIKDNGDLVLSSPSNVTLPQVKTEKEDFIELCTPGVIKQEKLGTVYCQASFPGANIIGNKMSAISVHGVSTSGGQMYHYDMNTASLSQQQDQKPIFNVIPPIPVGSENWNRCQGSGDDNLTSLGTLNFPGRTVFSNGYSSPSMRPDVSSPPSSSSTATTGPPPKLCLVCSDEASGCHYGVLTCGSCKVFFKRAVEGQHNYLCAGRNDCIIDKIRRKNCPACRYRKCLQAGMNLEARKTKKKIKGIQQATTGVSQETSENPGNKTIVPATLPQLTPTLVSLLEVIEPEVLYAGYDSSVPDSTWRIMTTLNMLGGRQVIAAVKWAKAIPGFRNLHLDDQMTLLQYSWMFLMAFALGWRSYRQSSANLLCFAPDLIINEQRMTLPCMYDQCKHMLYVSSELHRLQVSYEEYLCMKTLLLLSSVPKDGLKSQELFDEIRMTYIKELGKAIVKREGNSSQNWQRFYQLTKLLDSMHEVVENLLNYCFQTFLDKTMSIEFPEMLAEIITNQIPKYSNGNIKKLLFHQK
Outline: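 HeLa GRE-bla reporter cells; 18 h compound exposure at 37 C; 2 h CCF4 loading at room temperature; fluorescence at 460 and 530 nm; EC50 by Hill equation.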

[4] = qHTS assay for small molecule antagonists of peroxisome proliferator-activated receptor delta signaling (AID 588535); conditions: HEK293T PPARd-UAS-bla, beta-lactamase FRET ratio, 18 h; 460 nm channel;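 also: cells co-treated with a PPAR-delta agonist as stimulator during compound exposure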
Outline: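 Beta-lactamase reporter read-out (405 nm excitation, 460/530 nm emission) after CCF4 loading for 2 hrs at RT. HEK293T PPAR-delta-UAS-bla cells, 2% charcoal/dextran FBS, compounds for 18 hrs at 37 C. Hill fit gave IC50 and efficacy.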

[5] = target: Peroxisome proliferator-activated receptor gamma (Homo sapiens) (UniProt P37231); assay: qHTS assay for small molecule agonists of peroxisome proliferator-activated receptor gamma signaling (AID 588536; active = well fitted curve in the direction sought with a large enough effect in the signal ratio, with a control signal flat, not every such curve was filed as active; the % refers to the signal ratio;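 also: 0% = DMSO basal wells and 100% = rosiglitazone at 2 µM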)
Sequence of Peroxisome proliferator-activated receptor gamma (Homo sapiens) (P37231 whole entry, looked up): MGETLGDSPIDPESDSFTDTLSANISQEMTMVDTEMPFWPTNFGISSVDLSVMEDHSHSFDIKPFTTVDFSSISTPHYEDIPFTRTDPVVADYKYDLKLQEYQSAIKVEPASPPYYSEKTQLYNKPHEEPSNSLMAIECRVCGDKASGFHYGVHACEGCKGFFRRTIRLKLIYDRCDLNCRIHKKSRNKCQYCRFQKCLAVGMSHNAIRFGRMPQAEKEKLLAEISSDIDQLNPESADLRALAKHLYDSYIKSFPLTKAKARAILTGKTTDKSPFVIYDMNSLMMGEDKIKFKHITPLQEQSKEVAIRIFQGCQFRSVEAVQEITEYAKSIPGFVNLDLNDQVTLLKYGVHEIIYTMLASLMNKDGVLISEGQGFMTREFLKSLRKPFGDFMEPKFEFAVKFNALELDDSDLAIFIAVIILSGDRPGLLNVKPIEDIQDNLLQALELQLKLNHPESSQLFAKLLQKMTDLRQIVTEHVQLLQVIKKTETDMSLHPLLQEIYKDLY
Outline: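 This is an agonist-mode beta-lactamase reporter assay in HEK293 PPAR-gamma-UAS-bla cells with 1% charcoal/dextran FBS. Compound titrations ran 16 h at 37 C before CCF4 detection. EC50 and efficacy are Hill fits scaled to 2 uM rosiglitazone (100%) and DMSO basal.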

[6] = target: Vitamin D3 receptor (Homo sapiens) (UniProt P11473); assay: qHTS assay for small molecule antagonists of vitamin D receptor signaling (AID 588541);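 also: receptor activated by calcitriol during compound treatment; series mostly up to about 77 µM; % is scaled to controls: 0 for no effect and ±100 for the full control effect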
Sequence of Vitamin D3 receptor (Homo sapiens) (P11473 whole entry, looked up): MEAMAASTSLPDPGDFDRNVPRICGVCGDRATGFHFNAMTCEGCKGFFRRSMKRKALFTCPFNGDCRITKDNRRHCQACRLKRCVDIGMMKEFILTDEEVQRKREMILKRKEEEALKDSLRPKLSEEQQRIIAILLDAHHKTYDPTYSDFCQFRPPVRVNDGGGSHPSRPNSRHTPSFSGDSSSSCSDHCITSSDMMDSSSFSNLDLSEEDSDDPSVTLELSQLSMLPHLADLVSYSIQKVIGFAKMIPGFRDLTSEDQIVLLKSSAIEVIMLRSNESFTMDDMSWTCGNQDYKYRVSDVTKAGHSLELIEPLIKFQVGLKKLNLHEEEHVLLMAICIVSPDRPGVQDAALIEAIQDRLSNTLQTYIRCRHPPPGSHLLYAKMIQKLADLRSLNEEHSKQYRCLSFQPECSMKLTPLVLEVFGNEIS
Outline: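 VDR-UAS-bla HEK293T cells in 2% charcoal-stripped FBS were stimulated with 1-alpha,25-dihydroxyvitamin D3 (3 nM final) plus compound for 16 h at 37 C. The beta-lactamase CCF4 readout was normalized to 50 nM agonist and DMSO, and Hill fits gave IC50.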

[7] = qHTS assay for small molecule agonists of retinoid X receptor alpha signaling (AID 588544); conditions: HEK293T RXRa-UAS-bla, beta-lactamase reporter, 18 h; 530 nm emission; also: potency is read from the fitted curve at half-maximal effect;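 as to activation: 0% = DMSO basal wells and 100% = reference agonist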
[8] = target: Retinoic acid receptor RXR-alpha (Homo sapiens) (UniProt P19793); assay: as above
Sequence of Retinoic acid receptor RXR-alpha (Homo sapiens) (P19793 whole entry, looked up): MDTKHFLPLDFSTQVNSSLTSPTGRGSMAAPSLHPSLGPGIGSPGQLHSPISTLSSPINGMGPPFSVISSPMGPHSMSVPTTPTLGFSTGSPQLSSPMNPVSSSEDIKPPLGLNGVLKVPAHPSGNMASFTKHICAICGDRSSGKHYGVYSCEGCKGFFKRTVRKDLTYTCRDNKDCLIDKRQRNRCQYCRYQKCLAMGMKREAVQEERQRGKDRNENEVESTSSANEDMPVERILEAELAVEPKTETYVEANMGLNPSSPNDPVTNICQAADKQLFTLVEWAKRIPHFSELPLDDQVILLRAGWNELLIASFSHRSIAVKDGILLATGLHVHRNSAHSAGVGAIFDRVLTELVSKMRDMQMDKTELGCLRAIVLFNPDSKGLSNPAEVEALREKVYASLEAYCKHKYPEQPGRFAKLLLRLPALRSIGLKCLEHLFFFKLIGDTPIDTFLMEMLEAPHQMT

[9] = target: Thyroid hormone receptor beta (Homo sapiens) (UniProt P10828); assay: qHTS assay for small molecule agonists of thyroid hormone receptor beta signaling (AID 588545)
Sequence of Thyroid hormone receptor beta (Homo sapiens) (P10828 whole entry, looked up): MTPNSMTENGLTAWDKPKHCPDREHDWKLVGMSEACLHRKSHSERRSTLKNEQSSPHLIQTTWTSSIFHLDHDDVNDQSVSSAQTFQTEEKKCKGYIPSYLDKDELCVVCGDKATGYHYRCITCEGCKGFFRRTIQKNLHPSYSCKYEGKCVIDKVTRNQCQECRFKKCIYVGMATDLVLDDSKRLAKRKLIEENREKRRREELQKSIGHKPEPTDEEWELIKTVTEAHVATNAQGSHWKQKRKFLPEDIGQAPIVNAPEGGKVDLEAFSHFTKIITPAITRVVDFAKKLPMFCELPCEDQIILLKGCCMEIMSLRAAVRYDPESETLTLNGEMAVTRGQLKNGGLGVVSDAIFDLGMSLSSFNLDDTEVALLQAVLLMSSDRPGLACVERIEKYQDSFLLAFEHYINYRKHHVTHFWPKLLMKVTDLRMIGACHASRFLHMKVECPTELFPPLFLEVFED
Outline: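 Agonist-mode beta-lactamase reporter assay, HEK 293 cells, 2% charcoal/dextran FBS; cells plated 4 hrs, compound 18 hrs at 37 C, CCF4 2 hrs RT. Normalized to 10 nM T3 (100%) and DMSO (0%); Hill fit gives EC50, efficacy.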

[10] = qHTS assay for small molecule antagonists of retinoid X receptor alpha signaling (AID 588546; active = well fitted inhibition curve with a large enough effect in the signal ratio, with a control signal flat, not every such curve was filed as active; the % refers to the signal ratio;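 also: cells stimulated with 9-cis-retinoic acid as agonist; % is scaled to controls: 0 for no effect and ±100 for the full control effect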); conditions: HEK293T RXRa-UAS-bla, beta-lactamase ratio, antagonist mode; measured here: W530 green channel, cytotoxicity proxy
Outline: (§1)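 Beta-lactamase reporter inhibition, read as CCF4 fluorescence ratio (ex 405, em 460/530 nm) after 2 h at RT. HEK293T UAS-bla cells, 2500/well, were stimulated with 9-cis-RA at 500 or 100 nM final alongside test compound for 18 h at 37 C.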

[11] = target: Retinoic acid receptor RXR-alpha (Homo sapiens) (UniProt P19793); assay: as above; conditions: HEK293T RXRa-UAS-bla, beta-lactamase ratio, antagonist mode
Outline: as §1

[12] = target: Thyroid hormone receptor beta (Homo sapiens) (UniProt P10828); assay: qHTS assay for small molecule antagonists of thyroid hormone receptor beta signaling (AID 588547; active = well fitted inhibition curve with a large enough effect in the signal ratio, with a control signal flat, not every such curve was filed as active; the % refers to the signal ratio;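 also: cells stimulated with 0.4 nM T3 agonist during compound exposure; series mostly up to about 77 µM; % is scaled to controls: 0 for no effect and ±100 for the full control effect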); conditions: TR-UAS-bla HEK293, beta-lactamase ratio, antagonist mode, 18 h
Outline: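 TR-UAS-bla GripTite HEK293 cells in 2% charcoal/dextran FBS medium; compounds 0.59 nM to 92 uM with T3 at 0.4nM final, 18 h at 37 C. Beta-lactamase read by CCF4 fluorescence (460/530 nm); Hill fits gave IC50 and efficacy.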

[13] = qHTS assay for small molecule activators of the nuclear factor-kappa B (NF-kB) signaling pathway (AID 651749; active = well fitted activation curve with a large enough effect in the signal ratio; the % refers to the signal ratio; also: series mostly up to about 77 µM; % of control where 0% means no effect); conditions: NF-kB-bla ME-180 cells, beta-lactamase FRET ratio, 16 h; activation: stronger effect = higher value
Outline: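 NF-kB-bla ME-180 cells, 2,000/well; 23 nL compound or DMSO pinned; 16 hr, 37C/5% CO2; beta-lactamase FRET read-out.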

[14] = target: Peroxisome proliferator-activated receptor alpha (Homo sapiens) (UniProt Q07869); assay: qHTS assay for small molecule agonists of the peroxisome proliferator-activated receptor alpha (PPARalpha) signaling pathway (AID 651778; active = well fitted curve in the direction sought with a large enough effect; an effect the other way counts as inactive or inconclusive; also: % of control where 0% means no effect); conditions: PathHunter PPARalpha complementation, chemiluminescence, 6 h; max response: stronger effect = higher value
Sequence of Peroxisome proliferator-activated receptor alpha (Homo sapiens) (Q07869 whole entry, looked up, the tested form may be a part): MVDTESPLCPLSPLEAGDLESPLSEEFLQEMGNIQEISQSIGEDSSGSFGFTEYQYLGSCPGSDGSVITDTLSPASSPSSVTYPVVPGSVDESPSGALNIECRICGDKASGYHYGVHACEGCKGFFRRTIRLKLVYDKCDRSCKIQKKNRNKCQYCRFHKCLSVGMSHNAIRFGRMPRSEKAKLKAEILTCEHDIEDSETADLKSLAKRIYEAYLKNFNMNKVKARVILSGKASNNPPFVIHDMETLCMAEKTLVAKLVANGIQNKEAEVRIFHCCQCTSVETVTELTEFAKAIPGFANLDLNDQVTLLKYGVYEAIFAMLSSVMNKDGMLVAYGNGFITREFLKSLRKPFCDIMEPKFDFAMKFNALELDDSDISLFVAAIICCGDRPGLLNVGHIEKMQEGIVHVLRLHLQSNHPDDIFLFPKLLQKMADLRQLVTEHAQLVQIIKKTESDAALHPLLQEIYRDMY
Outline: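 Enzyme-fragment complementation assay in which ligand-bound PPARalpha translocates and forms an active enzyme that generates chemiluminescence. Cells were plated overnight, exposed to compound for 6 hr at 37 C, and then given detection reagent for 60 min at room temperature.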

[15] = qHTS assay for small molecule agonists of the antioxidant response element (ARE) signaling pathway measured by Nrf2-dependant transcriptional activity - cell viability counter screen (AID 720653; active = well fitted curve in the direction sought with a large enough effect in the repeat runs; an effect the other way counts as inactive or inconclusive; also: % is scaled to controls: 0 for no effect and ±100 for the full control effect); conditions: ARE-bla HepG2 viability, CellTiter-Glo ATP luminescence, 16 h; max response: stronger effect = lower value
Outline: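 ARE-bla HepG2 cells treated with compounds for 16 h at 37C; this counter screen measures viability as intracellular ATP by CellTiter-Glo luminescence after 30 min at room temperature.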

[16] = qHTS assay for cell viability of HEK293 cells (AID 743288; active = well fitted curve in the direction sought with a large enough effect; an effect the other way counts as inactive or inconclusive; also: % is scaled to controls: 0 for no effect and ±100 for the full control effect; nearly all actives have a fitted effect of over 50% in size); conditions: ATP luminescence (CellTiter-Glo), 18 h; max response: stronger effect = lower value
Outline: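 Readout is luciferase-coupled ATP content (CellTiter-Glo luminescence, 30 min room temperature) as a measure of metabolically competent cells. Parental HEK293 cells were plated 5 h or more before compound addition, then treated 18 h at 37 C.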

[17] = target: Nuclear receptor subfamily 1 group I member 2 (Rattus norvegicus) (UniProt Q9R1A7); assay: qHTS assay for small molecule activators of the rat pregnane X receptor (rPXR) signaling pathway (AID 651751; call rule not given here; also: 0% is about no effect); conditions: rPXR reporter cells, luciferase (One-Glo), 24 h
Sequence of Nuclear receptor subfamily 1 group I member 2 (Rattus norvegicus) (Q9R1A7 whole entry, looked up): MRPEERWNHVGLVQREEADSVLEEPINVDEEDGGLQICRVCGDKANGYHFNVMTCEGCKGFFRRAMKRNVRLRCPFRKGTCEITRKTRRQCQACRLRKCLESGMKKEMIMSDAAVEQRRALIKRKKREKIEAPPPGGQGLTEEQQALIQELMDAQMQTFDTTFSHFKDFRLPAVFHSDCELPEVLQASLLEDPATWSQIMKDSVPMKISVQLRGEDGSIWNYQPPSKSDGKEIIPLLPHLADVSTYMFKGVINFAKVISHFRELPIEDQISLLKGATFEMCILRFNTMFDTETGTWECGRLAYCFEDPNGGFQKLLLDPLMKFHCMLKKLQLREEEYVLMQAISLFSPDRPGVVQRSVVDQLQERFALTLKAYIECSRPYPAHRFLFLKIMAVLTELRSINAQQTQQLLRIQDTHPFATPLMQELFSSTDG

[18] = qHTS assay for small molecule activators of the human pregnane X receptor (PXR) signaling pathway (AID 720659; call rule not given here; also: 0% is about no effect)
[19] = qHTS assay for environmental chemicals that activate the Aryl hydrocarbon Receptor (AhR) signaling pathway (AID 651777; active = well fitted curve in the direction sought with a large enough effect; an effect the other way counts as inactive or inconclusive; also: % of control where 0% means no effect; nearly all actives have a fitted effect of over 15% in size); conditions: 1A2-DRE human hepatoma cells, luciferase, 24 h; activation: stronger effect = higher value
Outline: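 Concentration–response screening used 1,200 1A2-DRE cells per well, 24 hr compound exposure (37 C, 5% CO2), and One-Glo luminescence as the AhR-driven CYP1A2 reporter signal.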

[20] = qHTS assay for cell viability of the p53RE-bla HCT-116 cell line (AID 743292; active = well fitted curve in the direction sought with a large enough effect; an effect the other way counts as inactive or inconclusive; also: % is scaled to controls: 0 for no effect and ±100 for the full control effect; nearly all actives have a fitted effect of over 55% in size)
Outline: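 Compound-exposed HCT-116 (p53RE-bla) cells, 4,000 per well, were kept 16 h at 37 C following a 5 h preincubation. Cell number was estimated from total ATP by CellTiter-Glo luminescence read after 30 min at room temperature.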

CCCCC(CC)C(=O)OCCOCCOCCOC(=O)C(CC)CCCC (stereo not given)
18.8%: max response [7]
37.3%: max response [4]
-5.42%: max response [10]
inactive: Potency [1] | Potency [2] | activation [3] -10% | outcome [5] | Potency [6] | Potency [8] | Potency [9] | max response [11] -7.08% | activity change % (negative = inhibition) [12] 12.7% | activation [13] -6.56% | max response [14] 0.387% | max response [15] 1.57% | max response [16] -11.7% | max response [17] 4.7% | outcome [18]

CCCCCCCCCCCCCCCCCCN
active: Potency [8] 15.8 µM
inactive: Potency [1] | Potency [2] | activation [3] -6.46% | Potency [6] | Potency [9] | max response [11] 4.01% | activity change % (negative = inhibition) [12] 13% | activation [13] 0.495% | activation [19] 0.284% | max response [14] 0.121% | max response [15] -7.69% | max response [16] 4.92% | Potency [20] | max response [17] -2.88% | outcome [18]
-24%: max response [7]
13.6%: max response [4]
-8.83%: max response [10]

CC(=O)N(CCN(C(C)=O)C(C)=O)C(C)=O
-4.71%: max response [7]
inactive: Potency [1] | Potency [2] | activation [3] -10.7% | outcome [5] | Potency [8] | Potency [9] | max response [11] -5.17% | activity change % (negative = inhibition) [12] -8.71% | activation [13] -1.08% | activation [19] -3.27% | max response [14] 0.299% | max response [15] -1.28% | max response [16] -0.359% | Potency [20] | max response [17] -0.996% | outcome [18]
-2.01%: max response [10]
30.1%: max response [4]

CCc1cccc(C)c1N(C(=O)CS(=O)(=O)O)[C@@H](C)COC
9.75%: max response [10]
24.1%: max response [4]
inactive: Potency [1] | Potency [2] | activation [3] -18.8% | outcome [5] | Potency [6] | Potency [8] | Potency [9] | max response [11] -22.6% | activity change % (negative = inhibition) [12] -18.4% | activation [13] -2.32% | activation [19] -0.669% | max response [14] -2.29% | max response [15] -5.93% | max response [16] -5.4% | Potency [20] | max response [17] -5.94% | outcome [18]
-8.42%: max response [7]

CCCCCCCC[Si](Cl)(Cl)Cl
-7.78%: max response [7]
-3.5%: max response [10]
-4.76%: max response [4]
inactive: Potency [1] | Potency [2] | activation [3] -0.511% | outcome [5] | Potency [8] | Potency [9] | max response [11] -13.9% | activity change % (negative = inhibition) [12] -0.14% | activation [13] -3.66% | activation [19] 3.53% | max response [14] -0.623% | max response [15] -9.8% | max response [16] -3.47% | Potency [20] | max response [17] 0.644% | outcome [18]
